Screening data as filed in PubChem BioAssay.
A selection: hits, their analogues and other compounds. The true share with any hit is near 22%.
CYP2C19 inhib – human CYP2C19 inhibition. P33261. CYP2C19 Supersomes, luciferin-H EGE luminescence, 30 min. inhibition, % at 5 µM. 96,000 tested, 21% active;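 active = CYP2C19 inhibition above a set limit at 5 µM in the primary screen, cut at about 50% in these data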;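 note: plate controls were negative control wells for no effect and 2.5 mM tranylcypromine positive control for full effect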
Target sequence (P33261 whole entry, looked up): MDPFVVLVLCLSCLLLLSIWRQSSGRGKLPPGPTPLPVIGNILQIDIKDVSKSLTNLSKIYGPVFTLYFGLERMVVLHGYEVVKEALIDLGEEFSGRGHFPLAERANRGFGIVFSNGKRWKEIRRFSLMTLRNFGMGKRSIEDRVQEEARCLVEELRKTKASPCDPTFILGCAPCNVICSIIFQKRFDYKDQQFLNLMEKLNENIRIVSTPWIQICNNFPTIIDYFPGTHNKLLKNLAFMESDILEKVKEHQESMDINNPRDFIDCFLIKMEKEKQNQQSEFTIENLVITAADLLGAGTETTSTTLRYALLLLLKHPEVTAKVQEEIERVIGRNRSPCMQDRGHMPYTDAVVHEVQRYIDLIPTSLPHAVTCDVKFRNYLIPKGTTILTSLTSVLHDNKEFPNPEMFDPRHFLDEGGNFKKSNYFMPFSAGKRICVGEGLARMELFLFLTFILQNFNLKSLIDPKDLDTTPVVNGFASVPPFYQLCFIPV
CYP2C9 inhib – blocks human cytochrome P450 2C9 | 96,000 tested, 20% active | inhibition, % at 5 µM | CYP2C9 Supersomes, luciferin-H conversion, luminescence | P11712;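 active = blocking of liver enzyme CYP2C9 beyond about 50% at 5 µM, limit read from the data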
CYP2C9 activ – CYP2C9 (human) activation | recombinant CYP2C9, luciferin-H conversion, luminescence; active compounds read high; factor 1 = untreated enzyme, 0 = blocked | activation factor at 5 µM | 96,000 tested, 1.4% active | AID 1024;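 active = activation factor of 2 or more for CYP2C9 at a 5 µM dose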;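 note: 0 = sulfaphenazole-blocked wells and 1 = vehicle-only wells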
CYP2C19 activ – activators of human cytochrome P450 2C19; P33261; recombinant CYP2C19, luciferin-H EGE luminescence; active compounds read high; 0 = fully inhibited enzyme, 1 = untreated enzyme; activation factor at 5 µM; 96,000 tested, under 10 active; AID 1025;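 active = activation factor of at least 2 at 5 µM in the primary screen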;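 note: 0 = wells with 2.5 mM tranylcypromine and 1 = vehicle-only wells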
cytoskel mod – modifiers of cytoskeleton assembly; HUVEC TNFa F-actin phalloidin imaging, high content; inhibition, % at 2 µM; 91,000 tested, 0.18% active; AID 836;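 active = inhibition above the batch mean plus 3 SD and confirmed as a hit by visual image inspection, cut at about 30% in these data, passing the limit was not always enough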
E-sel TNF inh – TNF alpha driven E-selectin expression inhibition; HUVEC TNFa-induced E-selectin immunofluorescence, high content; inhibition, % at 2 µM; 120,000 tested, 0.71% active;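 active = inhibition above the batch mean plus 3 SD, and confirmed as a hit on visual image review, cut at about 43% in these data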;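 note: 0% = TNF-stimulated DMSO wells and 100% = unstimulated control wells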
* hit, by the source's call; / = no result shown.

SMILES | CYP2C19 inhib | CYP2C9 inhib | CYP2C9 activ | CYP2C19 activ | cytoskel mod | E-sel TNF inh
O=C(COc1ccccc1)N1CCN(CC(O)COc2ccccc2)CC1 (stereo unspecified) | 19 | 16 | 0.8 | 0.8 | 35* | /
Cc1cc(OC(=O)CCNC(=O)OC(C)(C)C)c2c3c(c(=O)oc2c1)CCC3 | 29 | 29 | 0.7 | 0.7 | 29 | -10
CN1CCc2nc(SCC(=O)OC(C)(C)C)c(C#N)cc2C1 | 71* | 22 | 0.8 | 0.3 | / | /
Cc1sc2ncn(CC(=O)NCC(=O)N3CCC4(CC3)OCCO4)c(=O)c2c1C | 0 | 2 | 1 | 1 | / | 4
CC(C)Oc1cc(-n2c(=S)[nH]c3ccccc3c2=O)c(Cl)cc1Cl | 90* | 72* | 0.3 | 0.1 | 17 | -13
O=c1[nH]c(N2CCN(Cc3ccc4c(c3)OCO4)CC2)nc2c1CCC2 | 1 | 2 | 1 | 1 | 4 | -33
CC(=O)Nc1ccccc1OC(=O)N(C)C | -9 | 0 | 1 | 1.1 | 0 | -5
CC(NC1CCCCC1)C(O)C12CC3CC(CC(C3)C1)C2 (stereo unspecified) | 13 | 19 | 0.8 | 0.9 | / | 23
CCOC(=O)c1c(C)c(P(=S)(N2CCOCC2)N2CCOCC2)n(C)c1C | 7 | 5 | 1 | 0.9 | / | 0
CN(C)C(=O)Oc1cccc2c(OC(=O)N(C)C)cccc12 | -10 | 21 | 0.8 | 1.1 | / | 10
CCN1CCN(Cc2ccc(C)cc2)CC1 | 19 | 1 | 1 | 0.8 | / | 95*
Cc1ccc2c(c1)CC1(CN2C)C(=O)NC(=O)N(c2ccc(C)c(C)c2)C1=O (stereo unspecified) | 53* | 86* | 0.1 | 0.5 | 4 | 6
COc1ccc(-n2c(O)c(C=NCCCn3ccnc3)c(=O)[nH]c2=O)cc1 | -2 | -8 | 1.1 | 1 | -20 | -5
Cc1ccc(N(C)C(=O)Oc2cccc3cccnc23)cc1 | 87* | 49 | 0.5 | 0.1 | -1 | 11
CCOP(=S)(OCC)N1CCOCCOCCN(P(=S)(OCC)OCC)CCOCCOCC1 | / | / | / | / | / | 1
CCN(CCNc1ccc([N+](=O)[O-])c2cccnc12)S(=O)(=O)c1ccc(Cl)cc1 | 61* | 51* | 0.5 | 0.4 | -1 | -13
Cc1ccccc1C(O)(Cc1ccccc1)C1CN2CCC1CC2 (stereo unspecified) | 11 | 23 | 0.8 | 0.9 | -42 | 6
Cc1ccc(O)c(CN2CCN(c3ccccc3)CC2)c1 | 93* | 72* | 0.3 | 0.1 | / | /
N=C1c2ccccc2CN1NC(=O)c1ccccc1 | / | / | / | / | / | 6
CCN(CC)P(=O)(NC(=O)C(Cl)(Cl)Cl)N(CC)CC.[Cl-].[Cl-].[Cl-].[Nd+3] | 11 | 90* | 0.1 | 0.9 | / | 16
Nc1ccccc1C(=O)OCCOc1ccccc1 | 92* | 74* | 0.3 | 0.1 | -10 | 40
Cc1cccc(C2=NCC(=O)N(CC(=O)NCc3ccco3)c3sc4c(c32)CCCC4)c1 | 51* | 59* | 0.4 | 0.5 | -14 | -2
O=C(COc1ccccc1)N1CCN(C/C=C/c2ccccc2)CC1 | 63* | 70* | 0.3 | 0.4 | 0 | -52
CSc1ccc(C(=O)C(C)(C)N2CCOCC2)cc1 | 92* | 23 | 0.8 | 0.1 | -5 | 0
CC1CCC(C(C)C)C(OP(N)(=O)c2ccccc2)C1 (stereo unspecified) | 83* | 65* | 0.3 | 0.2 | 55 | 14
SMILES | CYP2C19 inhib | CYP2C9 inhib | CYP2C9 activ | CYP2C19 activ | cytoskel mod | E-sel TNF inh
O=C(C(=O)N1CCC2(CC1)OCCO2)c1c[nH]c2ccccc12 | / | / | / | / | / | -9
Cc1cc(OCc2ccc([N+](=O)[O-])cc2)c2c3c(c(=O)oc2c1)CCCC3 | 60* | 79* | 0.2 | 0.4 | -40 | -51
O=c1[nH]c(=O)n(Cc2ccccc2)c(O)c1C=NCCCn1ccnc1 | 7 | 64* | 0.4 | 0.9 | 5 | /
CC1(C)COC(Nc2cccc(Cl)c2)=N1 | 12 | 76* | 0.2 | 0.9 | -6 | 7
CN(C)c1ccc(P(=S)(N(C)C)N(C)C)cc1 | 95* | 5 | 0.9 | 0 | / | -12
O=C(C1CC(c2ccccc2O)=NO1)N1CCC2(CC1)OCCO2 (stereo unspecified) | 100* | 3 | 1 | 0 | 13 | -13
O=c1c2ccccc2nc(-c2cccs2)n1-c1cnccn1 | 7 | 6 | 0.9 | 0.9 | -12 | -9
Cc1cc(OC(=O)CCCNC(=O)OC(C)(C)C)c2c3c(c(=O)oc2c1)CCC3 | 41 | 55* | 0.4 | 0.6 | 9 | /
CC1(C)CN=C(Nc2ccc(F)c(F)c2)S1 | 62* | 26 | 0.7 | 0.4 | 1 | /
O=c1[nH]c(=O)n(Cc2ccc(F)cc2)c(O)c1C=NCCCO | -3 | -6 | 1.1 | 1 | 20 | -35
CCCNc1oc(-c2cccc3ccccc23)nc1C#N | 18 | 45 | 0.6 | 0.8 | / | -42
CCC(CO)Nc1ccc([N+](=O)[O-])c2cccnc12 (stereo unspecified) | 58* | 27 | 0.7 | 0.4 | 12 | -47
O=C(c1ccccc1F)c1cn(CC(=O)N2CCCC2)c2ccccc12 | 35 | 15 | 0.9 | 0.7 | -2 | 4
CCNc1cc(N2CCNCC2)ccc1[N+](=O)[O-] | / | / | / | / | / | -33
CCN1CCN(Cc2ccccc2C)CC1 | -2 | -14 | 1.1 | 1 | / | 95*
CN1C2CCC1CC(OC(=O)c1ccc(Cl)cc1)(C(=O)O)C2 (stereo unspecified) | / | / | / | / | / | -8
C(#CCN1CCOCC1)COCC#Cc1ccccc1 | 60* | -3 | 1 | 0.4 | -10 | -37
COc1cccc(-n2c(=S)[nH]c3ccccc3c2=O)c1 | / | / | / | / | / | -54
COc1cc(OC)c2c(c1)OCC1CON(C)C21 (stereo unspecified) | / | / | / | / | / | 2
CCOC(=O)c1cn2nc(OP(=S)(OCC)OCC)cc2nc1C | 98* | 82* | 0.2 | 0 | -11 | 13
CCN1CCN(Cc2ccc(C)cc2C)CC1 | 2 | -9 | 1.1 | 1 | / | 4
COc1ccccc1-n1c(O)c(C=NCCCn2ccnc2)c(=O)[nH]c1=O | 8 | 16 | 0.8 | 0.9 | 8 | -19
NCCNc1ccc([N+](=O)[O-])c2cccnc12 | / | / | / | / | / | -22
O=c1c2ccccc2[nH]c(=S)n1-c1ccc(Br)cc1 | / | / | / | / | / | 43
Cc1cccc(CN2CCN(Cc3ccc(Cl)cc3)CC2)c1 | 18 | 8 | 0.9 | 0.8 | -12 | 13
SMILES | CYP2C19 inhib | CYP2C9 inhib | CYP2C9 activ | CYP2C19 activ | cytoskel mod | E-sel TNF inh
Cc1cc(N2C(=O)CC(N3CCC(n4c(=O)[nH]c5ccccc54)CC3)C2=O)no1 (stereo unspecified) | -3 | -9 | 1.1 | 1 | -2 | -18
Cn1cccc1/C=C1/C(=O)NC(=O)N(Cc2ccccc2)C1=O | / | / | / | / | / | 61*
Cc1cc2c(C(F)(F)F)cc(=O)oc2c2c1NCCC2 | 6 | -143 | 2.4* | 0.9 | -16 | /
O=c1cccc2n1CC1CC2CN(c2nc(N3CCCCC3)nc(N3CCCCC3)n2)C1 (stereo unspecified) | / | / | / | / | / | -14
COc1cc(CN2CCN(C(=O)COc3ccccc3)CC2)cc(OC)c1OC | 10 | 9 | 0.9 | 0.9 | 33 | 26
NCC1(c2ccc3c(c2)OCCO3)CCCC1 | -5 | 8 | 0.9 | 1.1 | 2 | -10
COC(=O)c1ccc(N2C(=O)CC(N3CCC(n4c(=O)[nH]c5ccccc54)CC3)C2=O)cc1 (stereo unspecified) | 60* | 24 | 0.8 | 0.4 | 9 | -24
